# Measurements published in the supplement of paper PMC10037445.
# Over roughly 2,900 compounds, “NF-kB SEAP reporter activity, fold change vs agonist alone” has its median near 0.99; the highest 2% begin near 2.6. The sample holds the highest values, similar compounds and a random draw of the others, so the mix is not that of the screen.
# How the values were obtained:
# RAW-Dual [1] = assay: NF-kB SEAP reporter activity, fold change vs agonist alone; higher = enhanced NF-kB activity; details: cytotoxicity flag (confluency mask): not cytotoxic
# Outline: (§1)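 RAW-Dual macrophages were seeded in DMEM at 50,000 cells/well in 384-well plates, given 50 nL of library stock by pin tool, and given a PRR agonist 1 h later. Plates were held at 37 °C, 5% CO2 for 20 hours, after which supernatant was read for IRF by QuantiLuc luminescence and for NF-κB by QuantiBlue absorbance at 620 nm. Reporter activity is expressed as fold change over wells that received agonist alone. A well was called cytotoxic when IncuCyte confluency fell below 70% of agonist controls in both mask sets.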
# RAW-Dual [2] = assay: NF-kB SEAP reporter activity, fold change vs agonist alone; cytotoxicity flag (confluency mask): not cytotoxic; higher = enhanced NF-kB activity
# Outline: as §1
# [3] = library stock concentration (final ~1000-fold dilution): 10 mM, agonist: Imiquimod (TLR7) […]
# [4] = library stock concentration (final ~1000-fold dilution): 10 mM, agonist: MPLA (TLR4) […]
# [5] = agonist: ODN 1826 (TLR9) 0.5 ug/mL
# [6] = agonist: Pam2CSK4 (TLR2/6) 0.1 ug/mL
# [7] = agonist: Pam3CSK4 (TLR2/1) 0.1 ug/mL
structure (smiles),measurement,setting,value
O=C1NC(=O)C(c2cnc3ccccn23)=C1c1cn2c3c(cc(F)cc13)CN(C(=O)N1CCCCC1)CC2,NF-kB SEAP reporter activity,RAW-Dual [1]; [3],2.62
same,NF-kB SEAP reporter activity,RAW-Dual [1]; [4],2.43
O=C1NC(=O)C(c2cnc3ccccn23)=C1c1cn2c3c(cc(F)cc13)CN(C(=O)N1CCCCC1)CC2 (library stock concentration (final ~1000-fold dilution): 10 mM),NF-kB SEAP reporter activity,RAW-Dual [2]; agonist: LPS (TLR4) 0.1 ug/mL,3.19
same,NF-kB SEAP reporter activity,RAW-Dual [2]; [5],2.72
same,NF-kB SEAP reporter activity,RAW-Dual [2]; [6],1.42
same,NF-kB SEAP reporter activity,RAW-Dual [2]; [7],1.84
CC(C(=O)Nc1ccc(Cl)cc1)C1CCC(c2ccnc3ccc(F)cc23)CC1 (stereo unspecified) (library stock concentration (final ~1000-fold dilution): 10 mM),NF-kB SEAP reporter activity,RAW-Dual [2]; agonist: LPS (TLR4) 0.1 ug/mL,0.974
same,NF-kB SEAP reporter activity,RAW-Dual [2]; [5],1.05
same,NF-kB SEAP reporter activity,RAW-Dual [2]; [6],0.52
same,NF-kB SEAP reporter activity,RAW-Dual [2]; [7],0.738
CC(C(=O)Nc1ccc(Cl)cc1)C1CCC(c2ccnc3ccc(F)cc23)CC1 (stereo unspecified),NF-kB SEAP reporter activity,RAW-Dual [1]; [3],1.51
same,NF-kB SEAP reporter activity,RAW-Dual [1]; [4],1.55
COc1ccc(CNCc2cccc3ccccc23)cc1.Cl,NF-kB SEAP reporter activity,RAW-Dual [1]; [3],1.34
same,NF-kB SEAP reporter activity,RAW-Dual [1]; [4],1.44
COc1ccc(CNCc2cccc3ccccc23)cc1.Cl (library stock concentration (final ~1000-fold dilution): 10 mM),NF-kB SEAP reporter activity,RAW-Dual [2]; agonist: LPS (TLR4) 0.1 ug/mL,1.45
same,NF-kB SEAP reporter activity,RAW-Dual [2]; [5],0.82
same,NF-kB SEAP reporter activity,RAW-Dual [2]; [6],1.04
same,NF-kB SEAP reporter activity,RAW-Dual [2]; [7],1.06
COC1CC2CCC(C)C(O)(O2)C(=O)C(=O)N2CCCCC2C(=O)OC(C(C)CC2CCC(O)C(OC)C2)CC(=O)C(C)C=C(C)C(O)C(OC)C(=O)C(C)CC(C)C=CC=CC=C1C (stereo unspecified),NF-kB SEAP reporter activity,RAW-Dual [1]; [3],1.44
same,NF-kB SEAP reporter activity,RAW-Dual [1]; [4],1.5
same,NF-kB SEAP reporter activity,"RAW-Dual [1]; library stock concentration (final ~1000-fold dilution): .1 mM, agonist: Imiquimod (TLR7) […]",1.35
same,NF-kB SEAP reporter activity,"RAW-Dual [1]; library stock concentration (final ~1000-fold dilution): .1 mM, agonist: MPLA (TLR4) […]",1.19
COC1CC2CCC(C)C(O)(O2)C(=O)C(=O)N2CCCCC2C(=O)OC(C(C)CC2CCC(OC(=O)C(C)(CO)CO)C(OC)C2)CC(=O)C(C)C=C(C)C(O)C(OC)C(=O)C(C)CC(C)C=CC=CC=C1C (stereo unspecified),NF-kB SEAP reporter activity,RAW-Dual [1]; [3],2.36
same,NF-kB SEAP reporter activity,RAW-Dual [1]; [4],2.41
COC1CC2CCC(C)C(O)(O2)C(=O)C(=O)N2CCCCC2C(=O)OC(C(C)CC2CCC(OCCO)C(OC)C2)CC(=O)C(C)C=C(C)C(O)C(OC)C(=O)C(C)CC(C)C=CC=CC=C1C (stereo unspecified),NF-kB SEAP reporter activity,RAW-Dual [1]; [3],1.77
same,NF-kB SEAP reporter activity,RAW-Dual [1]; [4],1.92
COC1CC2CCC(C)C(O)(O2)C(=O)C(=O)N2CCCCC2C(=O)OC(C(C)CC2CCC(OC(=O)C(C)(CO)CO)C(OC)C2)CC(=O)C(C)C=C(C)C(O)C(OC)C(=O)C(C)CC(C)C=CC=CC=C1C (stereo unspecified) (library stock concentration (final ~1000-fold dilution): 10 mM),NF-kB SEAP reporter activity,RAW-Dual [2]; agonist: LPS (TLR4) 0.1 ug/mL,3.85
same,NF-kB SEAP reporter activity,RAW-Dual [2]; [5],3.11
same,NF-kB SEAP reporter activity,RAW-Dual [2]; [6],1.33
same,NF-kB SEAP reporter activity,RAW-Dual [2]; [7],2.09
COC1CC2CCC(C)C(O)(O2)C(=O)C(=O)N2CCCCC2C(=O)OC(C(C)CC2CCC(O)C(OC)C2)CC(=O)C(C)C=C(C)C(O)C(OC)C(=O)C(C)CC(C)C=CC=CC=C1C (stereo unspecified) (library stock concentration (final ~1000-fold dilution): .1 mM),NF-kB SEAP reporter activity,RAW-Dual [2]; agonist: LPS (TLR4) 0.1 ug/mL,1.2
same,NF-kB SEAP reporter activity,RAW-Dual [2]; [5],1.31
same,NF-kB SEAP reporter activity,RAW-Dual [2]; [6],1.53
same,NF-kB SEAP reporter activity,RAW-Dual [2]; [7],1.44
COC1CC2CCC(C)C(O)(O2)C(=O)C(=O)N2CCCCC2C(=O)OC(C(C)CC2CCC(OCCO)C(OC)C2)CC(=O)C(C)C=C(C)C(O)C(OC)C(=O)C(C)CC(C)C=CC=CC=C1C (stereo unspecified) (library stock concentration (final ~1000-fold dilution): 10 mM),NF-kB SEAP reporter activity,RAW-Dual [2]; agonist: LPS (TLR4) 0.1 ug/mL,1.83
same,NF-kB SEAP reporter activity,RAW-Dual [2]; [5],1.7
same,NF-kB SEAP reporter activity,RAW-Dual [2]; [6],0.629
same,NF-kB SEAP reporter activity,RAW-Dual [2]; [7],0.915
COC1CC2CCC(C)C(O)(O2)C(=O)C(=O)N2CCCCC2C(=O)OC(C(C)CC2CCC(O)C(OC)C2)CC(=O)C(C)C=C(C)C(O)C(OC)C(=O)C(C)CC(C)C=CC=CC=C1C (stereo unspecified) (library stock concentration (final ~1000-fold dilution): 10 mM),NF-kB SEAP reporter activity,RAW-Dual [2]; agonist: LPS (TLR4) 0.1 ug/mL,1.57
same,NF-kB SEAP reporter activity,RAW-Dual [2]; [5],1.11
same,NF-kB SEAP reporter activity,RAW-Dual [2]; [6],0.536
same,NF-kB SEAP reporter activity,RAW-Dual [2]; [7],0.77
NS(=O)(=O)c1ccccc1 (library stock concentration (final ~1000-fold dilution): 10 mM),NF-kB SEAP reporter activity,RAW-Dual [2]; agonist: LPS (TLR4) 0.1 ug/mL,1.04
same,NF-kB SEAP reporter activity,RAW-Dual [2]; [5],0.987
same,NF-kB SEAP reporter activity,RAW-Dual [2]; [6],1.07
same,NF-kB SEAP reporter activity,RAW-Dual [2]; [7],0.771
NS(=O)(=O)c1ccccc1,NF-kB SEAP reporter activity,RAW-Dual [1]; [4],1.11
C=CC1CN2CCC1CC2C(O)c1ccnc2ccc(OC)cc12.C=CC1CN2CCC1CC2C(O)c1ccnc2ccc(OC)cc12.O.O.O=S(=O)(O)O (stereo unspecified),NF-kB SEAP reporter activity,RAW-Dual [1]; [3],1.06
same,NF-kB SEAP reporter activity,RAW-Dual [1]; [4],0.931
C=CC1CN2CCC1CC2C(O)c1ccnc2ccc(OC)cc12.C=CC1CN2CCC1CC2C(O)c1ccnc2ccc(OC)cc12.O.O.O=S(=O)(O)O (stereo unspecified) (library stock concentration (final ~1000-fold dilution): 10 mM),NF-kB SEAP reporter activity,RAW-Dual [2]; agonist: LPS (TLR4) 0.1 ug/mL,1.16
same,NF-kB SEAP reporter activity,RAW-Dual [2]; [5],0.531
same,NF-kB SEAP reporter activity,RAW-Dual [2]; [6],1.35
same,NF-kB SEAP reporter activity,RAW-Dual [2]; [7],1.05
CN(C)Cc1ccc(S(=O)(=O)n2ccc(/C=C/C(=O)NO)c2)cc1 (library stock concentration (final ~1000-fold dilution): 10 mM),NF-kB SEAP reporter activity,RAW-Dual [2]; agonist: LPS (TLR4) 0.1 ug/mL,4.18
same,NF-kB SEAP reporter activity,RAW-Dual [2]; [5],0.95
same,NF-kB SEAP reporter activity,RAW-Dual [2]; [6],1.03
same,NF-kB SEAP reporter activity,RAW-Dual [2]; [7],0.94
CN(C)Cc1ccc(S(=O)(=O)n2ccc(/C=C/C(=O)NO)c2)cc1,NF-kB SEAP reporter activity,RAW-Dual [1]; [3],1.01
same,NF-kB SEAP reporter activity,RAW-Dual [1]; [4],0.905
CC1(Cn2ccnn2)C(C(=O)O)N2C(=O)CC2S1(=O)=O (stereo unspecified) (library stock concentration (final ~1000-fold dilution): 10 mM),NF-kB SEAP reporter activity,RAW-Dual [2]; agonist: LPS (TLR4) 0.1 ug/mL,0.971
same,NF-kB SEAP reporter activity,RAW-Dual [2]; [5],1.03
same,NF-kB SEAP reporter activity,RAW-Dual [2]; [6],0.946
same,NF-kB SEAP reporter activity,RAW-Dual [2]; [7],1.06
CC1(Cn2ccnn2)C(C(=O)O)N2C(=O)CC2S1(=O)=O (stereo unspecified),NF-kB SEAP reporter activity,RAW-Dual [1]; [3],1.06
same,NF-kB SEAP reporter activity,RAW-Dual [1]; [4],0.964
CC(C)Nc1cc(-c2c[nH]c(C(=O)NC(CO)c3cccc(Cl)c3)c2)c(Cl)cn1 (stereo unspecified) (library stock concentration (final ~1000-fold dilution): 10 mM),NF-kB SEAP reporter activity,RAW-Dual [2]; agonist: LPS (TLR4) 0.1 ug/mL,0.201
same,NF-kB SEAP reporter activity,RAW-Dual [2]; [5],0.189
same,NF-kB SEAP reporter activity,RAW-Dual [2]; [6],0.0811
same,NF-kB SEAP reporter activity,RAW-Dual [2]; [7],0.114
CC(C)Nc1cc(-c2c[nH]c(C(=O)NC(CO)c3cccc(Cl)c3)c2)c(Cl)cn1 (stereo unspecified),NF-kB SEAP reporter activity,RAW-Dual [1]; [3],0.128
same,NF-kB SEAP reporter activity,RAW-Dual [1]; [4],0.246
